Compound activity (PubChem)
ADAM10 inh – human ADAM10 inhibitors, primary screen, biochemical, QFRET, HTS. Disintegrin and metalloproteinase domain-containing protein 10 (Homo sapiens), O14672. recombinant ADAM10, EDANS/DABCYL FRET peptide cleavage, 3 h. inhibition, % at 7 µM. 0.62% of 370,000 active. AID 720582, 2013;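 active means inhibition above a per-campaign cutoff equal to the mean of compounds falling between control-based bounds plus 3 SD, cut at about 20% in these data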;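 further: 0% = DMSO wells while the 100% control is not disclosed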
Target sequence (O14672 214-748 limits assumed): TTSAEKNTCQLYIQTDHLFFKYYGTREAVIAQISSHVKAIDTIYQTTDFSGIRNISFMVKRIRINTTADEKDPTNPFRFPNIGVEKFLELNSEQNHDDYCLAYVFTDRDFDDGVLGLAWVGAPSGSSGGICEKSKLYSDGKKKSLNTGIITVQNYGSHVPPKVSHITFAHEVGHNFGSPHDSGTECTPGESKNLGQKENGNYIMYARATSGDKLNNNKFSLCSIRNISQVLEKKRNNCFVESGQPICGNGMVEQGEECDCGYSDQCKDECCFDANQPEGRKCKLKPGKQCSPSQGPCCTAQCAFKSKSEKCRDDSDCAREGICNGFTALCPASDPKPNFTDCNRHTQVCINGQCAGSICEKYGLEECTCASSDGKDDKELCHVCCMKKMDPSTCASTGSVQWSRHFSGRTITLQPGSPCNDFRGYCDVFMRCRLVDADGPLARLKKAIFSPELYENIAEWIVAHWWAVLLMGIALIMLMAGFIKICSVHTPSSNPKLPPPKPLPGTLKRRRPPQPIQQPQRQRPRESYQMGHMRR
PLCg1 inh – PLC-gamma1 enzyme inhibitors, primary screen, biochemical, fluorescence, purified enzyme; fluorogenic substrate; 0.84% of 370,000 active; 1-phosphatidylinositol 4,5-bisphosphate phosphodiesterase gamma-1 (Homo sapiens), P19174; inhibition, % at 12.2 µM; in the data active means inhibition above about 9.5%
PLC-beta3 inh – human PLC-beta3 inhibitors, primary screen, biochemical, fluorescence. Purified PLC-beta3, fluorogenic substrate. 0.18% of 370,000 active. inhibition, % at 12.2 µM. AID 720704, 2013. 1-phosphatidylinositol 4,5-bisphosphate phosphodiesterase beta-3 (Homo sapiens), Q01970; in the data active means inhibition above about 11%;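 further: 0% = median of compound wells on plate and 100% = full blocker control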
KLK7 zymogen act – proKLK7 zymogen activators, primary screen, biochemical, fluorescence intensity | Kallikrein-7 (Homo sapiens), P49862 | purified proKLK7, EDANS-DABCYL substrate fluorescence; 100% is mature enzyme control, 0% vehicle | activation, % at 7 µM | 0.9% of 370,000 active | AID 652039, 2013;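 active means activation above the mean of all tested compounds plus 3 SD, computed per campaign excluding outliers beyond control limits, cut at about 13% in these data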
ADAM17 inh – ADAM17 inhibitors, primary screen, biochemical, QFRET. Disintegrin and metalloproteinase domain-containing protein 17 (Homo sapiens), P78536. recombinant ADAM17, EDANS/DABCYL FRET peptide cleavage. inhibition, % at 6.95 µM. 0.83% of 370,000 active;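 active means inhibition above the mean of compounds lying between control limits plus 3 SD, set per campaign, cut at about 8.5% in these data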;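 further: 0% = DMSO-only wells as the low control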
KLK7 act conf – proKLK7 zymogen activators, confirmation, biochemical, fluorescence intensity, triplicate; activation, % at 7 µM; 68% of 3,200 active; purified proKLK7, EDANS-DABCYL substrate fluorescence; scaled: vehicle 0, mature enzyme 100; shares compounds with KLK7 zymogen act;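 active means activation, as change over the incubation, above the mean of all tested compounds plus 3 SD, cut at about 13% in these data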
EDANS-DABCYL int – EDANS-DABCYL substrate optical interference, artefact control for kallikrein-7 zymogen activator project, biochemical, fluorescence intensity, high throughput; shares compounds with KLK7 zymogen act; no enzyme, 4 h; solvent 0%, active enzyme control 100%; activation, % at 7 µM; 80% of 3,200 active;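 active means activation above the all-compound mean plus 3 SD, ignoring values outside control-based bounds, cut at about 4.8% in these data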;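 further: value is the 4 h activation minus the activation read at time zero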
EDANS interf – EDANS fluorescence interference in dose response, no enzyme; shares compounds with KLK7 zymogen act; EDANS-DABCYL peptide fluorescence interference; EC50, µM; 20% of 250 active; AID 720493;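 active means compounds that raise the fluorescence signal in this interference counterscreen, with EC50 at or below 10 µM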;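 further: intact quenched peptide substrate alone read at 355 nm excitation and 520 nm emission; signal is fluorescence gain from T0 to T4 after four hours at room temperature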
* = called active by the depositor; i = inactive; nt = no result given; ! = not confirmed by another sample. Shown are actives, neighbours in structure and some others; about 2.9% of the full set was active somewhere.

SMILES | ADAM10 inh | PLCg1 inh | PLC-beta3 inh | KLK7 zymogen act | ADAM17 inh | KLK7 act conf | EDANS-DABCYL int | others
Cn1c(C(=O)NC2CCCCC2)cc2c(=O)n3ccccc3nc21 | i | i | i | 83* | i | 81* | 75*
O=C(NC(=S)Nc1ccc2c(c1)OCCO2)c1cccc(Br)c1 | 16 | 3 | 1 | 0 | 4 | nt | nt
CCOCCCNC(=O)c1c(C)[nH]c(C(=O)OCC)c1C | -2 | 1 | 3 | 0 | -2 | nt | nt
COc1ccc2oc(=O)c(C(=O)N3CCN(C(=O)c4ccccc4)CC3)cc2c1 | i | i | i | 21* | -211 | 25* | 16* | EDANS interf=>70
Cc1ccc(-n2ncc3c(SCc4ccccc4)ncnc32)cc1 | 1 | -3 | -1 | 0 | 2 | nt | nt
COC(=O)c1cc(C)nc2c1c(C)nn2-c1ccccc1 | -29 | -28 | -41 | 3 | -1 | nt | nt
Cc1nn(CC(=O)O)c(C)c1C | -1 | 3 | 1 | 0 | -3 | nt | nt
CCCn1c(=O)c2c(nc3n2CCN3Cc2ccco2)n(C)c1=O | 1 | -1 | -5 | -1 | -4 | nt | nt
CCc1ccc(-c2cc(C(=O)O)c3ccccc3n2)s1 | i | i | i | 66* | i | 60* | 60*
COC(=O)c1ccc(OCC(O)CN2CCc3cc(OC)c(OC)cc3C2c2ccccc2)cc1 (stereo not given) | -82 | i | i | 67* | -36 | 4 | 0
Cc1cccc(-n2c3nc(=O)[nH]c(=O)c-3cc3c(C)nn(-c4ccccc4)c32)c1C | i | -328 | -364 | 14* | i | 46* | 58*
Cc1nc2ccc(-c3nc4ccc(N)cc4[nH]3)cc2[nH]1 | i | i | i | 37* | i | 69* | 66*
Cc1nn(-c2ccccc2)c2nc(N)c(C(N)=O)cc12 | i | -388 | -488 | 14* | -264 | 15* | 17*
Cc1cc(C)c2cc(C)c(SCC(=O)NCc3ccco3)nc2c1 | -1 | 1 | -3 | 0 | 2 | nt | nt
CC(=O)Nc1ccc(NC(=O)CN(C)S(=O)(=O)c2ccc3nc(C)sc3c2)cc1 | -7 | -1 | -1 | 0 | -4 | nt | nt
COc1ccc2ccccc2c1C=NNC(=O)c1cc(-c2ccc(C)c(C)c2)n[nH]1 | -17 | -21 | -29 | 49* | -6 | 22* | 15* | EDANS interf=>69
COc1cc(/C=N/N=C(/C(=O)c2ccccc2)c2ccccc2)cc(OC)c1O | 10 | 1 | 2 | 1 | 2 | nt | nt
CCOc1c(Cl)cc(CNCC(C)C)cc1OC | 4 | -2 | 1 | 0 | -5 | nt | nt
O=[N+]([O-])c1ccc(N(CC2CO2)S(=O)(=O)c2ccccc2)cc1 (stereo not given) | -3 | 0 | -6 | 0 | -2 | nt | nt
CCOc1ccc(NC(=O)CC2C(=O)N(c3ccc(OC)c(Cl)c3)C(=S)N2C2CC2)cc1 (stereo not given) | -4 | 0 | -6 | 1 | -2 | nt | nt
O=C(c1ccc(F)cc1Cl)N1CCN(CCc2ccccc2)CC1 | 3 | -3 | -3 | 0 | -2 | nt | nt
CC(Oc1ccc2cc(-c3ccccc3)c(=O)oc2c1)C(=O)NCC1CCC(C(=O)O)CC1 (stereo not given) | i | i | i | 64* | i | 65* | 77*
O=c1c(-c2ccc(Br)cc2)coc2c(CN3CCOCC3)c(O)ccc12 | -238 | -220 | -264 | 14* | -78 | 13* | 5.8* | EDANS interf=>69
O=c1c(-c2ccccc2Cl)coc2c(CN3CCCCC3)c(O)ccc12 | i | i | i | 60* | i | 74* | 74*
